According to PubChem BioAssay AID1159580 (chemical genetic matrix, 2015):
Where “and” joins values, the source holds several entries; their conditions need not be identical. Equal values may be shown once. About 2,000 (36%) of roughly 5,500 compounds were called active. Inconclusive results (about 18%) are left out. Rule as the data show it: active = normalized growth mostly below about 0.91 (no sharp cut-off); inconclusive = no clear call, values can overlap the other calls; inactive = mostly above about 0.92. Some of the results follow.

Assay: chemical genetic growth profiling, strain panel (AID 1159580);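 also: tested at 20 µM; growth read once vehicle control cultures reached saturation at 30 °C; 1 = growth at the plate median or of vehicle wells; lower values mean less growth of the strain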
Details: S. cerevisiae deletion strains, growth OD

Measured: normalized growth

C[N+](C)(C)CC(=O)[O-]
inactive: locus YAL013W, strain DEP1, hits give low values 0.992 | locus YAL021C, strain ccr4, hits give low values 0.993 | locus YAL026C, strain drs2, hits give low values 0.983 | locus YAL030W, strain snc1, hits give low values 1 | locus YBL061C, strain skt5, hits give low values 0.978 | locus YBR009C, strain hhf1, hits give low values 1 | locus YBR021W, strain FUR4, hits give low values 1.16 | locus YBR023C, strain chs3, hits give low values 0.998 | locus YBR171W, strain sec66, hits give low values 0.981 | locus YBR229C, strain ROT2, hits give low values 0.993 | locus YBR231C, strain swc5, hits give low values 0.969 | locus YBR279W, strain paf1, hits give low values 0.997 | locus YCL011C, strain gbp2, hits give low values 0.982 | locus YCL016C, strain dcc1, hits give low values 1 | locus YCL029C, strain bik1, hits give low values 0.982 | locus YCL061C, strain MRC1, hits give low values 0.972 | locus YCL069W, strain vba3, hits give low values 0.997 | locus YCR088W, strain abp1, hits give low values 0.996 | locus YDL005C, strain med2, hits give low values 0.959 | locus YDL035C, strain GPR1, hits give low values 0.994 | locus YDL040C, strain nat1, hits give low values 0.988 | locus YDL074C, strain BRE1, hits give low values 0.949 | locus YDL101C, strain DUN1, hits give low values 0.998 | locus YDL134C, strain PPH21, hits give low values 1.01 | locus YDL185W, strain tfp1, hits give low values 0.95 | locus YDL192W, strain arf1, hits give low values 0.985 | locus YDR001C, strain nth1, hits give low values 0.957 | locus YDR069C, strain doa4, hits give low values 0.955 | locus YDR101C, strain arx1, hits give low values 0.969 | locus YDR137W, strain rgp1, hits give low values 1.02 | locus YDR150W, strain NUM1, hits give low values 0.981 | locus YDR159W, strain sac3, hits give low values 0.978 | locus YDR162C, strain NBP2, hits give low values 0.996 | locus YDR195W, strain ref2 0.974 | locus YDR297W, strain sur2, hits give low values 0.994 | locus YDR318W, strain mcm21, hits give low values 0.992 | locus YDR334W, strain swr1, hits give low values 0.939 | locus YDR335W, strain msn5, hits give low values 0.964 | locus YDR388W, hits give low values 0.997 | locus YDR392W, strain spt3, hits give low values 1 | locus YDR502C, strain sam2, hits give low values 0.986 | locus YEL003W, strain gim4, hits give low values 0.99 | locus YEL037C, strain rad23, hits give low values 0.989 | locus YEL061C, strain CIN8 (second series), hits give low values 0.992 | locus YEL061C, strain CIN8, hits give low values 0.996 | locus YER015W, strain faa2, hits give low values 0.993 | locus YER016W, strain bim1, hits give low values 1.02 | locus YER110C, hits give low values 0.985 | locus YER111C, strain swi4, hits give low values 0.992 | locus YER155C, strain BEM2 (second series), hits give low values 0.987 | locus YER155C, strain BEM2, hits give low values 0.996 | locus YER167W, strain BCK2, hits give low values 0.993 | locus YFR010W, strain ubp6, hits give low values 0.958 | locus YGL078C, strain dbp3, hits give low values 0.998 | locus YGL086W, strain mad1, hits give low values 1.01 | locus YGL167C, strain pmr1, hits give low values 0.978 | locus YGL173C, strain kem1, hits give low values 1 | locus YGL227W, strain vid30, hits give low values 0.968 | locus YGL240W, strain doc1, hits give low values 0.981 | locus YGL248W, strain PDE1, hits give low values 0.989 | locus YGL253W, strain hxk2, hits give low values 0.962 | locus YGR078C, strain PAC10, hits give low values 0.955 | locus YGR135W, strain pre9, hits give low values 0.984 | locus YGR229C, strain SMI1, hits give low values 0.979 | locus YGR252W, strain gcn5, hits give low values 1.19 | locus YHR013C, strain ard1, hits give low values 0.992 | locus YHR027C, strain rpn1, hits give low values 0.983 | locus YHR030C, strain SLT2, hits give low values 0.993 and 0.982 | locus YHR079C, strain IRE1 (second series), hits give low values 0.982 | locus YHR079C, strain IRE1, hits give low values 0.989 | locus YHR094C, strain hxt1, hits give low values 0.973 | locus YHR129C, strain ARP1, hits give low values 0.994 | locus YHR142W, strain chs7, hits give low values 0.963 | locus YHR200W, strain rpn10, hits give low values 0.978 | locus YIL066C, strain RNR3, hits give low values 0.983 | locus YIL073C, strain SPO22, hits give low values 0.94 | locus YIL125W, strain kgd1, hits give low values 0.988 | locus YIR030C, strain dcg1, hits give low values 0.994 | locus YJL092W, strain hpr5, hits give low values 0.989 | locus YJL095W, strain BCK1 (second series), hits give low values 0.979 | locus YJL095W, strain BCK1, hits give low values 0.987 and 0.995 | locus YJL115W, strain asf1, hits give low values 0.966 | locus YJL129C, strain trk1, hits give low values 0.958 | locus YJL134W, strain LCB3, hits give low values 1 | locus YJL154C, strain vps35, hits give low values 0.963 | locus YJL164C, strain tpk1, hits give low values 1.01 | locus YJL166W, strain qcr8, hits give low values 0.978 | locus YJL168C, strain set2, hits give low values 0.992 | locus YJL187C, strain SWE1 (second series), hits give low values 0.988 | locus YJL187C, strain SWE1, hits give low values 0.964 | locus YJR043C, strain POL32, hits give low values 0.998 | locus YJR066W, strain TOR1, hits give low values 0.948
